Laboratory results reported in PubChem BioAssay.
Activity calls are given as the source filed them.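 How the source made its calls, unless noted: active means inhibition above 20% together with a positive visual image hit; inconclusive means visual image hit but inhibition not above 20%; inactive means no visual image hit.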

How the values were obtained:
[1] = inhibitors of TNFa-induced NFkB p65 translocation, primary screen, imaging, HUVEC, MLSMR starter and 10KST1 sets (AID 438); details: HUVEC TNFa-induced p65 nuclear translocation; cell count: measured here: nuclei count (cytotoxicity indicator), at 2.08 µM; inhibition: at 2 µM, stronger effect = higher value, 0% TNFa-plus-vehicle, 100% no-TNFa wells;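 further: compound added about 3h40 before a 20 min TNFalpha stimulation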;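 on inhibition: signal is the nuclear over cytoplasmic p65 intensity ratio per well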
[2] = reduction of polyQ htt aggregates in cells – imaging, exon1htt(103Q)mCFP cells, high-content imaging, primary screen (AID 483;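 active means visual image review flags a hit and inhibition of aggregation exceeds 20%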;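 further: compound exposure lasted 3 days before fixation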;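 on nuclei count: percent of the per-plate median nuclei count of sample wells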); details: exon1htt(103Q)mCFP cell line, aggregate imaging, at 2 µM; inhibition of aggregation: stronger effect = higher value; nuclei count: measured here: cell count, toxicity
[3] = endothelial E-selectin expression blockers – imaging, HUVEC, immunofluorescence, MLSMR starter and 10KST1 sets, primary screen (AID 487;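 active means visually confirmed hit in the image check and inhibition above 20%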;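 on inhibition: signal is fraction of cell area covered by stained E-selectin grains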;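 on nuclei count: 100% = median nuclei count of all wells on the same plate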); details: HUVEC TNFalpha-induced E-selectin immunofluorescence imaging, at 2 µM; inhibition: stronger effect = higher value; nuclei count: measured here: cell number, toxicity
[4] = biological target: Voltage-gated potassium channel subunit beta-2 (Rattus norvegicus) (UniProt P62483); assay: inhibitors of rat Kvbeta2 reductase activity – biochemical, NADPH fluorescence, primary screen (AID 622;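 active means fluorescence slope higher than the sample average by over 3 SD, cut at about -0.22 in these data, passing the limit was not always enough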;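 further: slope of raw intensity against log time taken from 70 to 1610 s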); details: recombinant KvBeta, 4-cyanobenzaldehyde reduction, at 10 µM, stronger effect = higher value
[5] = biological target: Voltage-gated potassium channel subunit beta-2 (Rattus norvegicus) (UniProt P62483); assay: enhancers of rat Kvbeta2 NADPH turnover – biochemical, NADPH fluorescence, primary screen (AID 623;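 active means NADPH fluorescence slope more negative than the mean of all samples by about 3 SD, 99.7% confidence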;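 further: fluorescence intensity change per second fitted from 20 to 320 s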); details: Recombinant KvBeta, NADPH fluorescence decrease slope, 10 min; at 10 µM; stronger effect = lower value
[6] = biological target: Alpha-2C adrenergic receptor (Homo sapiens) (UniProt P18825); assay: compounds altering alpha2C-coupled GIRK flux – cell-based, HEK293 alpha2C/GIRK1/2, thallium flux, primary screen (AID 624;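 active means fluorescence slope after compound addition differing from the mean of all screened samples at 99.7% confidence, in either direction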;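 further: slope of fluorescence ratio to pre-addition baseline per second over 15 to 24 s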); details: thallium flux BTC fluorescence, at 10 µM, actives lie on both sides
[7] = blockers of RIG-like receptor reporter activation – cell-based, Sendai virus stimulus, luciferase, 10K MLSCN set, TLR/RLR signaling modifier project, primary screen (AID 602276;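 active means inhibition at or above 50% at 10 µM; inactive means inhibition below 50%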;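 further: firefly luciferase from ISG56 promoter only with Renilla not read in this screen; 0% = Sendai virus plus DMSO and 100% = medium plus DMSO without virus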); details: HEK293 RL24 IRF3 luciferase reporter, at 10 µM, stronger effect = higher value
[8] = TLR3 IRF3 reporter activation blockers – cell-based, poly I:C stimulus, luciferase, 10K MLSCN set, primary screen (AID 602277;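 active means inhibition of the reporter signal at or above 50%; inactive means inhibition below 50%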); details: HEK293-TLR3 RL24 IRF3 luciferase reporter, at 10 µM, stronger effect = higher value

Voltage-gated potassium channel subunit beta-2 (Rattus norvegicus), sequence (P62483 whole entry, looked up): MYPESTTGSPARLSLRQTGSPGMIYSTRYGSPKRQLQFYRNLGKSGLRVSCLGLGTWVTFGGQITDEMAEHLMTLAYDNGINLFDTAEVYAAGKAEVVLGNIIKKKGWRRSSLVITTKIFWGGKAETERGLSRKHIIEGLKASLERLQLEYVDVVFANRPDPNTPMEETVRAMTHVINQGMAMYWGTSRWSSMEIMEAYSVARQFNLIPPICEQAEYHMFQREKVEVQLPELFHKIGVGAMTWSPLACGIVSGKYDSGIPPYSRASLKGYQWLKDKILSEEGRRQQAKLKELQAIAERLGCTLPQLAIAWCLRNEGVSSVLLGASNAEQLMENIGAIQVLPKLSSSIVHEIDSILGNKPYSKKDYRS
Alpha-2C adrenergic receptor (Homo sapiens), sequence (P18825 whole entry, looked up): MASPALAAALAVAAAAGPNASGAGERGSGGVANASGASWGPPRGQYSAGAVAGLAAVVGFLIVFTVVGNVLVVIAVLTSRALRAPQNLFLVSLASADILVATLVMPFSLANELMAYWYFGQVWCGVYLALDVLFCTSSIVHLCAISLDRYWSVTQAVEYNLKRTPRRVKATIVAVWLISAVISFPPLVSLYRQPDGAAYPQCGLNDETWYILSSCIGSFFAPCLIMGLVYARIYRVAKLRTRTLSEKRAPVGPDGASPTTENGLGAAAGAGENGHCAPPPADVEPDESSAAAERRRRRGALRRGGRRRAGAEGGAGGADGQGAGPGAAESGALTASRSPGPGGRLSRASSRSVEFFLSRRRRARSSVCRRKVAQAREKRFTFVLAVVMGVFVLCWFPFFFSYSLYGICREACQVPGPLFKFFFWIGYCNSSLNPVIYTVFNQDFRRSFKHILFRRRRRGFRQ

SMILES	cell count [1]	inhibition [1]	inhibition of aggregation [2]	nuclei count [2] [%]	inhibition [3]	nuclei count [3] [%]	fluorescence slope [4]	NADPH fluorescence slope [5]	slope [6]	inhibition [7]	inhibition [8]
COc1ccc(NC(=O)CSc2nc3c(c(=O)n2-c2ccc(F)cc2)SCC3)cc1	596	-5.8% (inactive)	20% (inactive)	53.8	-11.9% (inactive)	91.5	-0.541 (inactive)	-1.7e-05 (inactive)	0.00814 (inactive)	17.1% (inactive)	26.3% (inactive)
NC(=O)COC(=O)CNC(=O)c1ccc(Cl)cc1	450	11.7% (inactive)	4.1% (inactive)	106	20.5% (inactive)	111	-0.521 (inactive)	-1.3e-05 (inactive)	0.00666 (inactive)	18.5% (inactive)	17.3% (inactive)
CC(=O)N1CCN(C(C)=O)C1c1ccccc1	464	6% (inactive)	-9.6% (inactive)	106	-231% (inactive)	133	-0.376 (inactive)	5.2e-06 (inactive)	0.00709 (inactive)	-22% (inactive)	-25.1% (inactive)
CCc1nc2sc(C)c(C)c2c(=O)n1CCO	396	7.2% (inactive)	10.8% (inactive)	81.4	-64.6% (inactive)	103	-0.422 (inactive)	1.1e-05 (inactive)	0.00292 (inactive)	5.69% (inactive)	32% (inactive)
COc1ccc(-c2c(C(F)(F)F)oc3c(CN4CCN(C)CC4)c(O)ccc3c2=O)cc1	555	7.7% (inactive)	-14% (inactive)	91.6	0.6% (inactive)	112	-0.421 (inactive)	2.5e-05 (inactive)	0.00536 (inactive)	-6.41% (inactive)	8.59% (inactive)
Cc1ccc(S(=O)(=O)N2CCOCC2)cc1C(=O)Nc1nc(-c2cccnc2)cs1	294	10.3% (inactive)	-1.2% (inactive)	99.3	-22.3% (inactive)	100	-0.527 (inactive)	2.5e-05 (inactive)	0.00585 (inactive)	7.72% (inactive)	15.3% (inactive)
O=C1CCCC2=C1C1(CCCC1)N=C(Nc1nc3ccccc3s1)N2	687	-4.4% (inactive)	-42.8% (inactive)	139	-39.4% (inactive)	117	-0.257 (inactive)	-9.3e-06 (inactive)	0.00377 (inactive)	10.1% (inactive)	2.82% (inactive)
COc1ccc2c(c1OC)C(=O)N(c1ccc3c(c1)CCC3)C2=O	683	-13.1% (inactive)	-0.9% (inactive)	103	-10.6% (inactive)	107	-0.499 (inactive)	3.4e-05 (inactive)	0.00573 (inactive)	8.67% (inactive)	-9.24% (inactive)
